These results are taken from PubChem BioAssay (EPA / NIEHS).

Results filed as inconclusive are left out. The source made the active and inactive calls. The calls were made as follows, unless noted: active = hit-call score of the fitted dose curve at least 0.9, where 1 is the maximum; inactive = score below 0.9.

The target of assay [1] is Retinoic acid receptor RXR-alpha (Homo sapiens) (UniProt P19793). Put plainly: ATG_RXRa_TRANS: Attagene TRANS-FACTORIAL HepG2 Assay for human Retinoid X Receptor alpha (RXRa) (AID 2283012; active = hit-call score of the fitted dose curve at least 0.9, where 1 is the maximum). A digest of the protocol: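 HepG2 cells transiently transfected with multiplexed GAL4-UAS reporter units and chimeric NR-GAL4 fusions, dosed 24 h. Reporter mRNA measured by RT-PCR, FAM labelling, HpaI digestion and capillary electrophoresis; gain-of-signal fitted relative to DMSO baseline.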

In assay [2] the target is human Retinoid X Receptor beta (RXRb), RXRB (gene 6257) (UniProt P28702). The experiment in a line: ATG_RXRb_TRANS: Attagene TRANS-FACTORIAL HepG2 Assay for human Retinoid X Receptor beta (RXRb) (AID 2283013; active = hit-call score of the fitted dose curve at least 0.9, where 1 is the maximum). The procedure, abridged:
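HepG2 cells transiently transfected with multiplexed reporter units driven by GAL4-UAS and exogenous chimeric NR-Gal4 proteins; treated 24 h. Reporter mRNA measured by RT-PCR, 6-FAM labelling and capillary electrophoresis; gain-of-signal fitted versus DMSO baseline.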

Assay [3] addresses human Thyroid Receptor alpha (THRa1), THRA (gene 7067) (UniProt P10827). The experiment in a line: ATG_THRa1_TRANS: Attagene TRANS-FACTORIAL HepG2 Assay for human Thyroid Receptor alpha (THRa1) (AID 2283014; active = hit-call score of the fitted dose curve at least 0.9, where 1 is the maximum). The procedure, abridged:
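Reporter transcript induction, read by capillary electrophoresis of 6-FAM-labelled RT-PCR products, reflects activity of a transfected THRa1-Gal4 fusion in HepG2 liver cells. Cells were dosed for 24 h; activity was fitted in the positive direction against DMSO.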

For assay [4], the target named is human Vitamin D Receptor (VDR), VDR (gene 7421) (UniProt P11473). Put plainly: ATG_VDR_TRANS: Attagene TRANS-FACTORIAL HepG2 Assay for human Vitamin D Receptor (VDR) (AID 2283022; active = hit-call score of the fitted dose curve at least 0.9, where 1 is the maximum). A digest of the protocol: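 Steps: transfect HepG2 with GAL4-UAS-driven reporter constructs; dose compounds 24 h; isolate RNA, reverse-transcribe, PCR-amplify with 6-FAM-labelled primer extension and HpaI digestion; quantify fragments by capillary electrophoresis relative to DMSO.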

Read-out in assay [5]: Interleukin-1 alpha (IL1a), IL1A (gene 3552)
Put plainly: BSK_BE3C_IL1a: BioMAP Diversity Plus: BE3C Assay for Interleukin-1 alpha (IL1a) Biomarker Activity (AID 2283016). To be noted: primary human bronchial epithelial cells; actives raise or lower the signal. A digest of the protocol: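 Human primary bronchial epithelial cells (BE3C system) were dosed with compound and IL-1a measured by ELISA 24 h later. Activity was fitted bidirectionally against DMSO baseline; cytotoxicity was tracked in parallel cultures by SRB total-protein staining.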

Read-out in assay [6]: Monocyte Chemoattractant Protein-1 (MCP1), CCL2 (gene 6347)
Put plainly: BSK_3C_MCP1: BioMAP Diversity Plus: 3C Assay for Monocyte Chemoattractant Protein-1 (MCP1) Biomarker Activity (AID 2283017). Particulars: primary human endothelial cells (HUVEC); actives raise or lower the signal. A digest of the protocol:
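ELISA read-out of MCP-1 from human umbilical vein endothelial cell cultures harvested 24 h post-dosing. Gain or loss of signal was fitted relative to DMSO.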

Read-out in assay [7]: Monocyte Chemoattractant Protein-1 (MCP1), CCL2 (gene 6347)
The experiment in a line: BSK_4H_MCP1: BioMAP Diversity Plus: 4H Assay for Monocyte Chemoattractant Protein-1 (MCP1) Biomarker Activity (AID 2283018). To be noted: primary human endothelial cells (HUVEC); actives raise or lower the signal. A digest of the protocol:
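Human umbilical vein endothelial cells (4H system) dosed with chemical; MCP-1 measured by ELISA 24 h after dosing. Bidirectional curve fitting against DMSO negative control as baseline; parallel SRB total-protein staining tracks overt cytotoxicity.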

Read-out in assay [8]: Human Leukocyte Antigen - DR isotype (HLADR), HLA-DRA (gene 3122)
Put plainly: BSK_3C_HLADR: BioMAP Diversity Plus: 3C Assay for Human Leukocyte Antigen - DR isotype (HLADR) Biomarker Activity (AID 2283019). Particulars: primary human endothelial cells (HUVEC); actives raise or lower the signal. A digest of the protocol: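 ELISA readout of surface HLA-DR on human umbilical vein endothelium, taken 24 h after chemical treatment. Gain- and loss-of-signal were both fitted relative to DMSO.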

Read-out in assay [9]: Interleukin-8 (IL8), CXCL8 (gene 3576)
Put plainly: BSK_3C_IL8: BioMAP Diversity Plus: 3C Assay for Interleukin-8 (IL8) Biomarker Activity (AID 2283020). To be noted: primary human endothelial cells (HUVEC); actives raise or lower the signal. A digest of the protocol:
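Primary human umbilical vein endothelial cells (3C system) were exposed to test chemical for 24 h, then IL-8 was quantified by ELISA. Responses were fitted bidirectionally against DMSO vehicle as baseline.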

Read-out in assay [10]: Monokine induced gamma interferon (MIG), CXCL9 (gene 4283)
The experiment in a line: BSK_3C_MIG: BioMAP Diversity Plus: 3C Assay for Monokine induced gamma interferon (MIG) Biomarker Activity (AID 2283021).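 As to AC50: MIG protein level measured by immunoassay in the treated endothelial cultures.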 To be noted: primary human endothelial cells (HUVEC); actives raise or lower the signal. A digest of the protocol: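 Primary human umbilical vein endothelial cells in the 3C system were exposed to chemical for 24 h, after which MIG was quantified by ELISA. Activity was fitted bidirectionally against DMSO as negative control and baseline.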

The nature of assay [11]: BSK_3C_SRB: Viability Assessment in the BioMAP Diversity Plus: 3C Assay (AID 2283023).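 Also: fitted both ways against DMSO so a hit may be signal rise or drop.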 Particulars: primary human endothelial cells (HUVEC). The procedure, abridged: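 Absorbance at 560 nm of sulforhodamine B-stained (0.1%) total protein served as a cytotoxicity readout in human umbilical vein endothelial cells, 24 h after chemical treatment. Signal was fitted bidirectionally relative to DMSO.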

Read-out in assay [12]: Matrix Metallopeptidase 1 (MMP1), MMP1 (gene 4312)
The experiment in a line: BSK_BE3C_MMP1: BioMAP Diversity Plus: BE3C Assay for Matrix Metallopeptidase 1 (MMP1) Biomarker Activity (AID 2283024). Particulars: primary human bronchial epithelial cells; actives raise or lower the signal. A digest of the protocol:
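Primary human bronchial epithelial cells were dosed with test chemicals, and MMP1 levels were measured by ELISA 24 h later. Data were fitted bidirectionally against DMSO as the negative control and activity baseline.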

Read-out in assay [13]: Pselectin, SELP (gene 6403)
Put plainly: BSK_4H_Pselectin: BioMAP Diversity Plus: 4H Assay for Pselectin Biomarker Activity (AID 2283026). To be noted: primary human endothelial cells (HUVEC); actives raise or lower the signal. A digest of the protocol: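 Primary human umbilical vein endothelial cells were exposed to test chemical for 24 h, then cell-surface P-selectin was quantified by ELISA. Activity was fitted bidirectionally against DMSO as negative control and baseline.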

Assay [14] can be described thus: BSK_4H_SRB: Viability Assessment in the BioMAP Diversity Plus: 4H Assay (AID 2283027).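 Also: cells exposed to compound for 24 h before staining.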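 As to AC50: curves fitted both ways versus DMSO so AC50 may be loss or gain.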 Particulars: primary human endothelial cells (HUVEC). A digest of the protocol:
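Human umbilical vein endothelial cells were dosed with chemical and, after 24 h, fixed with 10% TCA, stained with 0.1% sulforhodamine B, and read at 560 nm to give total protein as a cytotoxicity measure. Bidirectional fitting relative to DMSO control.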

Assay [15] can be described thus: BSK_BE3C_SRB: Viability Assessment in the BioMAP Diversity Plus: BE3C Assay (AID 2283028).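 As to AC50: fitted both ways so AC50 may mark signal gain or loss versus DMSO.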 To be noted: primary human bronchial epithelial cells. A digest of the protocol: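 Cells (human bronchial epithelial, primary) are treated with chemicals, and after 24 h the parallel cultures are fixed in 10% TCA. These are then stained with 0.1% SRB and read at 560 nm. Gain or loss of signal is fitted relative to DMSO.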

Read-out in assay [16]: Thrombomodulin, THBD (gene 7056)
The experiment in a line: BSK_3C_Thrombomodulin: BioMAP Diversity Plus: 3C Assay for Thrombomodulin Biomarker Activity (AID 2283029). Particulars: primary human endothelial cells (HUVEC); actives raise or lower the signal. The procedure, abridged: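 Primary human umbilical vein endothelial cells (3C system) were exposed to chemical for 24 h, then thrombomodulin levels were measured by ELISA. Activity was fitted bidirectionally against the DMSO negative control as baseline.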

Read-out in assay [17]: Urokinase-type plasminogen activator receptor (uPAR), PLAUR (gene 5329)
The experiment in a line: BSK_4H_uPAR: BioMAP Diversity Plus: 4H Assay for Urokinase-type plasminogen activator receptor (uPAR) Biomarker Activity (AID 2283030). To be noted: primary human endothelial cells (HUVEC); actives raise or lower the signal. The procedure, abridged: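 Cell-surface uPAR ELISA signal, measured 24 h after dosing human umbilical vein endothelial cells, was analyzed with bidirectional fitting relative to DMSO. Parallel SRB staining of total protein tracked overt cytotoxicity.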

Read-out in assay [18]: E-selectin (Homo sapiens) (UniProt P16581)
The experiment in a line: BSK_3C_Eselectin: BioMAP Diversity Plus: 3C Assay for Eselectin Biomarker Activity (AID 2283015).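 Also: cell surface E-selectin protein quantified by ELISA 24 h after dosing.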 Particulars: primary human endothelial cells (HUVEC); actives raise or lower the signal. The procedure, abridged: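 ELISA read-out of E-selectin on endothelial monolayers after 24 h chemical treatment. Human umbilical vein primary cells served as the system, with DMSO defining baseline activity for bidirectional fitting.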

Assay [19] can be described thus: BSK_3C_Vis: BioMAP Diversity Plus: 3C Assay for Morphology Visualization (AID 2283025).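 Also: fitted both ways so gain or loss versus DMSO counts.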 Particulars: primary human endothelial cells (HUVEC). The procedure, abridged:
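Human umbilical vein endothelial cells in the 3C system were imaged by light microscopy 24 h after chemical dosing to record cell morphology. Activity was fitted bidirectionally against DMSO as negative control and baseline; the endpoint serves as a background control.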

Sequence of human Thyroid Receptor alpha (THRa1), THRA (gene 7067) (P10827 whole entry, looked up, the tested form may be a part): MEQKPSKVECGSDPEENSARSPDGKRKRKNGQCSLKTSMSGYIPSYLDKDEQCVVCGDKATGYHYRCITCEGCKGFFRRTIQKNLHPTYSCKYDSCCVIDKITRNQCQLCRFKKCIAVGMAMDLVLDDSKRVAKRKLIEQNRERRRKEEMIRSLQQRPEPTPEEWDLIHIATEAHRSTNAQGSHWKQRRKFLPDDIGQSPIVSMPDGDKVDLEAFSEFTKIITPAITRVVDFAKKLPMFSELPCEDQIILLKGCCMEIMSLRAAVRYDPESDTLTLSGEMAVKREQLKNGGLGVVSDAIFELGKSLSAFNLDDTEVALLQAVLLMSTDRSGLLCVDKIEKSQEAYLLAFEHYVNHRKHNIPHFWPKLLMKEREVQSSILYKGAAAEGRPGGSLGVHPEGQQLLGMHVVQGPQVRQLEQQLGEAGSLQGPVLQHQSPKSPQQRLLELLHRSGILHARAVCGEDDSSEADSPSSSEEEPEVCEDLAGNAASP
Sequence of human Vitamin D Receptor (VDR), VDR (gene 7421) (P11473 whole entry, looked up, the tested form may be a part): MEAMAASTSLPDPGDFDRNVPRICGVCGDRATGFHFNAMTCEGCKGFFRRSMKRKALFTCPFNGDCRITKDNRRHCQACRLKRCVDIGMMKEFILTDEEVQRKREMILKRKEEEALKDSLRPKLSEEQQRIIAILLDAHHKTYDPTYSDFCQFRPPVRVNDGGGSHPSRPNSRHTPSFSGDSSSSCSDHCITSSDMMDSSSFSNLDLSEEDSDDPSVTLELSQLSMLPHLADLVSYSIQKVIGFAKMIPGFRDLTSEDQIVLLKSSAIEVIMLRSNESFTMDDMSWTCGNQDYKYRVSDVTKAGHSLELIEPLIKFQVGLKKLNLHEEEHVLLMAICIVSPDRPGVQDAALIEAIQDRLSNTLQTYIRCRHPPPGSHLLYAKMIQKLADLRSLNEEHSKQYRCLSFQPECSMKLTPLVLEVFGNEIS
Sequence of Retinoic acid receptor RXR-alpha (Homo sapiens) (P19793 whole entry, looked up, the tested form may be a part): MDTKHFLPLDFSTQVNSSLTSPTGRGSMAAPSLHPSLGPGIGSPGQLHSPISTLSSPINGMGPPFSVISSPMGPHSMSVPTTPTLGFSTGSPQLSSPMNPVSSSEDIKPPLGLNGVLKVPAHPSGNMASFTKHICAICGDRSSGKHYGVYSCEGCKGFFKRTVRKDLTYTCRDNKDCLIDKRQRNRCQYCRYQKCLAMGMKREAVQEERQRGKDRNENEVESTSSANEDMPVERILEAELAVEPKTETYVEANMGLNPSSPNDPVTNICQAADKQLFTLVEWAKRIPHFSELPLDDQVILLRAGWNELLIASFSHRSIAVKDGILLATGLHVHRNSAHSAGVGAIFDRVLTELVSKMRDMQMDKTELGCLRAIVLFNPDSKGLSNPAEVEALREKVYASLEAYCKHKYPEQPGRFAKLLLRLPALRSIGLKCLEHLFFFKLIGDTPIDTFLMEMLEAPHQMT
Sequence of human Retinoid X Receptor beta (RXRb), RXRB (gene 6257) (P28702 whole entry, looked up, the tested form may be a part): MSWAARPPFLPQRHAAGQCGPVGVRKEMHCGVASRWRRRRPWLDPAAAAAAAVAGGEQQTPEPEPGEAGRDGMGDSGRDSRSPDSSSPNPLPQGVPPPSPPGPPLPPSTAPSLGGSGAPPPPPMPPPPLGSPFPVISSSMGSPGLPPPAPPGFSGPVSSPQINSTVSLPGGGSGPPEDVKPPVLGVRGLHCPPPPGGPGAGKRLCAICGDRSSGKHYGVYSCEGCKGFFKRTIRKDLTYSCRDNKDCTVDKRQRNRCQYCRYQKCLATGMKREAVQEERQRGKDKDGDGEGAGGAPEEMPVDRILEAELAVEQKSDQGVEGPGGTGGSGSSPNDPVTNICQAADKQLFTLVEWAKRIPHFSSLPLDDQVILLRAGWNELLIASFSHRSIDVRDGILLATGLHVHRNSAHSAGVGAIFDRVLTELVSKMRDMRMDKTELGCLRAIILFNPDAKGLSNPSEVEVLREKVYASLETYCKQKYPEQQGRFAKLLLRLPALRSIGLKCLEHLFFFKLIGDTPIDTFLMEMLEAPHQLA
Sequence of E-selectin (Homo sapiens) (P16581 whole entry, looked up): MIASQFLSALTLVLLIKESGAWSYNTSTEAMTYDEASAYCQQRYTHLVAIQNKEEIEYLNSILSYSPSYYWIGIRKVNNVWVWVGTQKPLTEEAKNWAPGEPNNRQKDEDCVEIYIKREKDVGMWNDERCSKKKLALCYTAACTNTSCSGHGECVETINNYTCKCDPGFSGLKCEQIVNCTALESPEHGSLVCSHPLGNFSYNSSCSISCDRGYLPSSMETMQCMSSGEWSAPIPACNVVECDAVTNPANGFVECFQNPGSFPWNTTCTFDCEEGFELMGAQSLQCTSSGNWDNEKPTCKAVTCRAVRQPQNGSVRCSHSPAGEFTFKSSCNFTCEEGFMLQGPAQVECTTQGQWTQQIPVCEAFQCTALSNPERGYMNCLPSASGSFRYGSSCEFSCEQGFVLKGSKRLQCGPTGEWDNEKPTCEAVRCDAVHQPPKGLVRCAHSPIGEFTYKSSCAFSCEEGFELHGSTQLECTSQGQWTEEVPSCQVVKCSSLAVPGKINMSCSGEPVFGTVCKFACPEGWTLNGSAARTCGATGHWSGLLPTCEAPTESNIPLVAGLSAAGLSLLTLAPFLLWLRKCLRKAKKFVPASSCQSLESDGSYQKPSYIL

Broadly, the AC50 is the midpoint of the concentration-response curve, whichever way the signal moves. As for `Clc1ccc(Oc2ccccc2)cc1`, the result in assay [1], in assay [3] and in assay [4] was inactive. Further, the AC50 in assay [2] is 100 µM (active).

Consider `COP(=O)(CCC(=O)NCO)OC`, for which the compound was classed as inactive in assay [1], in [5], in [6], in assay [7], in assay [8] and in assay [9]. In addition, the outcome in assay [10], in [11], in [12], in assay [13], in [14] and in [15] was inactive. Also, the outcome in assay [16] was inactive.

On to `CC(=O)CCc1ccc2c(c1)OCO2`, for which the compound was called inactive in [2].

Consider `CCCCc1ccc(O)cc1`, for which, in assay [1], the compound was classed as inactive. The AC50 in assay [2] was 64.2 µM (active).

As for `CCOP(=S)(OCC)SCSc1ccc(Cl)cc1`, the compound was called inactive in [1], in [3], in assay [6], in assay [9], in [10] and in [11]. Besides, the outcome in [12], in assay [14], in [15], in assay [16] and in assay [17] was inactive. Besides, the AC50 in [2] is 13.5 µM (active); in [5], 0.212 µM (active); in [7] it was 8.96 µM (active); in assay [8], 27.5 µM (active); in [13] it was 12.6 µM (active).

Turning to `c1ccc2c(c1)Nc1ccccc1S2`, the call in [1], in assay [3], in assay [18], in assay [5], in [6] and in assay [7] was inactive. The outcome in assay [8], in [9], in [10], in [11], in assay [12] and in assay [13] was inactive. Besides, the outcome in [14], in assay [15] and in [16] was inactive. Besides, the concentration at half-maximal activity (AC50) in assay [2] was 3.98 µM (active).

Take `Cc1c([N+](=O)[O-])cc2c(c1[N+](=O)[O-])C(C)(C)CC2(C)C`: the half-maximal activity concentration (AC50) in assay [1] was 8.24 µM (active); in [2], 1.37 µM (active); in assay [8], 11.9 µM (active); in assay [9] it was 2.03 µM (active). Besides, the compound was classed as inactive in assay [3], in assay [5], in [6], in [7], in assay [10] and in [4]. The result in assay [11], in [12], in assay [13], in assay [14], in [15] and in assay [16] was inactive.

On to `C=CC(=O)OCC(CC)(COC(=O)C=C)COC(=O)C=C`, for which the compound was called inactive in assay [2], in assay [3], in assay [4] and in assay [16]. For the same compound, the AC50 in [5] was 5.88 µM (active); in assay [6], 2.66 µM (active); in assay [7] it was 1.9 µM (active); in assay [8], 1.38 µM (active); in assay [9] it was 3.18 µM (active); in assay [10] it was 3.68 µM (active). The concentration at half-maximal activity (AC50) in assay [11] was 2.33 µM (active); in assay [12] it was 11.4 µM (active); in [19], 2.98 µM (active); in [13], 2.25 µM (active); in assay [14], 4.07 µM (active); in [15], 20 µM (active). Moreover, the AC50 in assay [17] is 4.07 µM (active).

Take `O=S(=O)(c1ccc(O)cc1)c1ccc(O)cc1`: the result in assay [3] and in [4] was inactive.

As to `CCC1(c2ccccc2)C(=O)N=C(O)NC1=O` (stereo not drawn), the outcome in assay [2], in assay [3], in [5], in assay [6], in assay [7] and in assay [8] was inactive. Further, the result in assay [9], in assay [10], in assay [4], in assay [11], in [12] and in assay [19] was inactive. The result in assay [13], in [14], in assay [15], in assay [16] and in [17] was inactive.

Regarding `CCCCc1ccccc1`, the result in assay [3], in assay [18], in assay [5], in assay [6], in assay [7] and in [8] was inactive. Also, the result in assay [9], in [10], in [11], in [12], in assay [13] and in assay [14] was inactive. For the same compound, the outcome in assay [15] and in assay [16] was inactive.
